Tau fibril ThT – tau fibrillization inhibition (ThT binding); recombinant tau K18 P301L, heparin-induced fibrillization, ThT fluorescence; Potency, µM (titrated, usually from 57.4 µM), usual class: inhibitors; 2.1% of 270,000 active; AID 1460; further: nearly all actives have a fitted effect of over 55% in size
Target sequence (P10636 561-689 P618L limits assumed): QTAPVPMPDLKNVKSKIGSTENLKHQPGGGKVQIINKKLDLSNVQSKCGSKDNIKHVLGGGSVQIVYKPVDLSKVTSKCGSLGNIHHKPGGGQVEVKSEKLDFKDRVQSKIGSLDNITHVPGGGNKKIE
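ThT emission at 510 nm, taken 1 hr after adding 30 uM dye, quantifies aggregates formed when 20 uM heparin acts on human tau K18 P301L for 6 hr at 37 C.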
Tau fibril FP – blocks human tau fibril formation measured by polarization; P10636; K18 P301L tau heparin fibrillization, Alexa594 FP, 6 h; Potency, µM (series often up to 57.7 µM), usual class: inhibitors; 0.39% of 280,000 active; AID 1468; further: nearly all actives have a fitted effect of over 55% in size
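K18 P301L tau (15 uM unlabeled/0.24 uM Alexa 594-labeled, final) + compound + heparin 20 uM final; 100 mM NaOAc pH 7; 6 hr 37 C; ThT 30 uM final added, 1 hr RT; FP ex 555/em 632 nm.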
GoLoco inh red – RGS12 GoLoco-Gai1 interaction inhibition; P63096; Gai1:RGS12 GoLoco peptide FP, rhodamine, 10 min; Potency, µM (series often up to 61.6 µM), actives largely listed as inhibitors; 0.44% of 230,000 active; AID 880; active means well fitted inhibition curve with a large enough effect, not every such curve was filed as active; inactive means no such curve, though single readings can be large or run the other way; further: nearly all actives have a fitted effect of over 30% in size
Tau fluor cs – counter-screen for tau fibril formation inhibitors; tau K18 P301L Alexa594 fluorescence, heparin fibrillization; Potency, µM (series often up to 57.7 µM); 0.93% of 280,000 active; AID 1463; further: nearly all actives have a fitted effect of over 55% in size
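Human tau K18 P301L (15 uM unlabeled, 0.24 uM Alexa 594-labeled) in 100 mM sodium acetate pH 7 with 20 uM heparin, 6 hr at 37 C. ThT 30 uM added, 1 hr ambient; Alexa 594 FP and total fluorescence read at 555/632 nm.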
JMJD2E inh – JMJD2E (human) inhibition; JMJD2E catalytic domain, FDH-coupled NADH fluorescence (FDH is formaldehyde dehydrogenase); Potency, µM (doses to about 57.1 µM), usual class: inhibitors; 1.6% of 230,000 active; AID 2147; active means well fitted inhibition curve with a large enough effect, not every such curve was filed as active; inconclusive means small, poorly fitted or top-dose-only effect, or another doubt; inactive means no such curve, though single readings can be large or run the other way; further: nearly all actives have a fitted effect of over 50% in size
Target sequence (B2RXH2 1-337 limits assumed): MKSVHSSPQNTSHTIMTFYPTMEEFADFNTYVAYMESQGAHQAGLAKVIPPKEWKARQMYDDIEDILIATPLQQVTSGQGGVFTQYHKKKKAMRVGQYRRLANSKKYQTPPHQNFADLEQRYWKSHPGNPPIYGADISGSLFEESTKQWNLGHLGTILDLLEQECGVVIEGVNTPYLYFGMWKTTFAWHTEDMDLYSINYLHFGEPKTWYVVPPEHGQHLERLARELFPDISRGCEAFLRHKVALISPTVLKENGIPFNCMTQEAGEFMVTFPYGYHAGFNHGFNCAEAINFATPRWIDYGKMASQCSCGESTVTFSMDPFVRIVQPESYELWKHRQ
Of the large screens only hits and unclear results are named; the others gave an inactive call; [ ] = dose if it differs, or a comment. Sampled rows, rich in hits. Any-hit rate of the full collection: about 3.4%. Unless noted, the call rests on the fitted dose curve; in most records, active means well fitted curve in the direction sought with a large enough effect; inconclusive means small, poorly fitted or top-dose-only effect, or another doubt; inactive means no such curve, though single readings can be large; an effect the other way counts as inactive or inconclusive.

CCn1cc2nc(SCc3cccc(C(F)(F)F)c3)n(Cc3ccc(C)cc3)c(=O)c2n1	none (no result: GoLoco inh red, JMJD2E inh)
COc1ccc(NC(=O)c2c(N)c(C(=O)c3ccc(OC)cc3)n3ccccc23)cc1	none (no result: GoLoco inh red, JMJD2E inh)
CCOC(=O)c1c(/N=C/c2cc([N+](=O)[O-])ccc2O)sc(C)c1C	Tau fibril ThT inconclusive, Tau fluor cs inconclusive
O=C(N/N=C/c1cc([N+](=O)[O-])ccc1O)c1ccc2c(c1)OCCO2	Tau fibril ThT inconclusive, JMJD2E inh 25µM
CC(=O)N1CCN(C(=S)c2ccc(Cl)cc2)CC1	none
CCOc1ccccc1/C=N/NC(=O)Cc1csc(Nc2cccc(C(F)(F)F)c2)n1	Tau fluor cs 20µM[quencher]
Cc1ccc(S(=O)(=O)N(C)C)cc1NC(=O)Nc1ccccc1F	none
O=C(N/N=C/c1c[nH]c2ccccc12)c1cc(-c2ccc(-c3ccccc3)cc2)n[nH]1	Tau fibril ThT inconclusive, Tau fluor cs 13µM[quencher], JMJD2E inh inconclusive
COc1ccc(OC)c(-c2oc3ccccc3c(=O)c2O)c1	JMJD2E inh inconclusive
O=C(Oc1ccccc1C(=O)Nc1ccccc1)c1ccc(Br)c([N+](=O)[O-])c1	Tau fibril ThT 10µM, Tau fibril FP inconclusive, Tau fluor cs inconclusive
CC1CCN(S(=O)(=O)c2ccc(NC(=O)Cc3cccs3)cc2)CC1	Tau fluor cs inconclusive
COC(=O)c1c(NC(=O)COC(=O)c2ccc(NC(=O)CC#N)cc2)sc2c1CCCCC2	JMJD2E inh 5µM
CC(C)CC(=O)N1c2nc(C(C)C)nn2C2(CCCCC2)[C@@H]2CCCC[C@@H]21	none (no result: GoLoco inh red, JMJD2E inh)
Cc1cc2c(NC(=O)Nc3ccc(C(F)(F)F)cc3)cccc2nn1	Tau fibril ThT inconclusive, Tau fibril FP 28µM, Tau fluor cs inconclusive
CCn1ccc2c(OCC(=O)Nc3ccccc3C(F)(F)F)cccc2c1=O	none (no result: GoLoco inh red, JMJD2E inh)
CCc1cc(SC#N)ccc1N	Tau fibril ThT 13µM, Tau fibril FP inconclusive
Cc1nn(-c2ccccc2)c(N)c1N=Nc1cccc(S(=O)(=O)N2CCOCC2)c1	Tau fibril ThT inconclusive, Tau fluor cs inconclusive
Cc1ccc(CNc2nc3ccccc3n3c(C)nnc23)cc1	none (no result: GoLoco inh red, JMJD2E inh)
CC(=O)c1cc(-c2ccc(F)cc2)n(CC(=O)NC2CCCCCC2)c1C	none (no result: GoLoco inh red, JMJD2E inh)
COc1ccc2[nH]c(=O)c(CN(C(=O)c3cccc(Cl)c3)c3ccccc3OC)cc2c1	none (no result: GoLoco inh red, JMJD2E inh)
CCc1ccc(/C=N/N2CCN(c3ccccn3)CC2)cc1	Tau fibril ThT inconclusive
CCN(CC)c1ccc(/C=N/NC(=O)c2cnccn2)cc1	Tau fibril ThT 14µM
Cc1ccc(C2C(C#N)=C(N)SC(N)=C2C#N)c(C)c1	none
c1coc(CNc2nc(N3CCCCC3)nc3ccccc23)c1	JMJD2E inh inconclusive
CCc1ccc(NC(=O)CC2C(=O)N(c3cccc(C)c3)C(=O)N2CCC(C)C)cc1 (stereo not drawn)	none (no result: GoLoco inh red, JMJD2E inh)
CCOc1cccc(C2c3[nH]c4ccccc4c3CCN2C(=O)Cc2cccc(OCC)c2OCC)c1 (stereo not drawn)	none (no result: GoLoco inh red, JMJD2E inh)
COCCNC(=O)CSc1nnc2c(Cl)cc(Cl)cn12	Tau fibril ThT 13µM, Tau fibril FP 25µM (no result: GoLoco inh red)
COc1ccc2oc(-c3ccc(C)c(NC(=O)c4cccnc4)c3)nc2c1	Tau fibril ThT inconclusive, Tau fibril FP inconclusive (no result: GoLoco inh red, JMJD2E inh)
O=C(NN1C(=O)CSC1=S)C(=O)NN1C(=O)CSC1=S	Tau fibril ThT inconclusive, JMJD2E inh 8.9µM
Cc1cccc(OCCCC(=O)Nc2ccc(N(C)C)cc2)c1	Tau fibril ThT 13µM
CC1CCCN(c2ccc(C(=O)Nc3ccc4c(c3)OCO4)cc2[N+](=O)[O-])C1 (stereo not drawn)	Tau fibril ThT 7.1µM, Tau fluor cs inconclusive
Cc1nc(C)c(C(=O)N/N=C/c2cc(Br)ccc2O)s1	JMJD2E inh 22µM
COc1cc(O)c(/C=N/NC(=O)c2ccncc2)c(OC)c1[N+](=O)[O-]	Tau fibril ThT inconclusive, JMJD2E inh 22µM
COc1ccc(OC)c(N=c2ssnc2Cl)c1	Tau fibril ThT 11µM, Tau fibril FP inconclusive, JMJD2E inh 13µM
CC(C)Cn1cc(NC(=O)Nc2cccc(C(F)(F)F)c2)c2ccccc2c1=O	Tau fibril FP inconclusive, Tau fluor cs 8.9µM[quencher] (no result: GoLoco inh red, JMJD2E inh)
CCN(CC)c1cc(C)c2cc(NC(=O)c3ccccc3Cl)ccc2n1	Tau fibril ThT inconclusive, Tau fluor cs inconclusive (no result: GoLoco inh red, JMJD2E inh)
CC(=O)Nc1ccc(Nc2cc(C(C)C)nc3c(-c4ccccc4)c(C)nn23)cc1	Tau fibril ThT inconclusive, Tau fibril FP inconclusive, Tau fluor cs 13µM[quencher], JMJD2E inh inconclusive
CC(C)n1c(O)c(/C=C2\C=Nc3ccccc32)sc1=Nc1ccccc1	Tau fluor cs inconclusive
Oc1c(/C=N/c2ncn[nH]2)ccc2ccccc12	Tau fibril ThT 28µM, Tau fibril FP inconclusive
Cc1ccc(OC(=O)Nc2ccccc2)cc1	none
CCOC(=O)c1c(/N=C/c2ccccc2O)sc2c1CCC2	none (no result: GoLoco inh red)
CCOC(=O)c1cc(-c2ccccc2)n(-c2cccc(C(=O)Nc3cccc(F)c3)c2)c1C	Tau fibril FP inconclusive (no result: GoLoco inh red, JMJD2E inh)
C=CCc1cccc(/C=N/NC(=O)c2ccccc2Br)c1O	Tau fibril FP inconclusive, Tau fluor cs inconclusive, JMJD2E inh 25µM
Nc1nonc1C(=O)N/N=C/c1cc(Br)ccc1O	Tau fibril ThT inconclusive, JMJD2E inh 3.5µM

Bioassay records (PubChem BioAssay)
